Compound activity: PubChem BioAssay, National Center for Advancing Translational Sciences (NCATS)
Rows were chosen to be rich in hits. Some 14% of all compounds tested hit in one or more screens of this group.
MARV entry inh – Marburg virus entry inhibition | Marburg virus pseudotyped entry inhibition, cell reporter | Potency, µM (titrated, usually from 37.8 µM), for inactives: at the highest dose activity change, negative = inhibition, usual class: inhibitors | 300,000 tested, 1.8% active; calls by dose curve; tested in HEK293 cells; note: potency is the fitted concentration of half-maximal effect
HCV inh – inhibitors of hepatitis C virus infection | 340,000 tested, 3.4% active | Huh7.5.1 HCVcc-Cre infection, luciferase reporter, 44 h | AID 651820 | Potency, µM (top dose mostly 41.8 µM), for inactives: top-dose activity change, negative = inhibition, usual class: inhibitors; note: potency is the fitted concentration of half-maximal effect
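Infectious HCV cell culture screen: compound-treated cells (1,000/well, pre-plated 4 h) are infected with HCVcc-Cre at roughly 0.5 moi and grown 44 h. Infection is quantified by luciferase signal after 15 min substrate incubation at room temperature.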
Lassa entry inh – inhibitors of Lassa virus binding or cell entry; Lassa virus pseudotype entry inhibition, cell reporter; Potency, µM (doses to about 37.9 µM), for inactives: at the highest dose activity change, negative = inhibition, most hits filed as inhibitors; 300,000 tested, 1.2% active; calls by dose curve; tested in HEK293 cells; note: potency is the fitted concentration of half-maximal effect; nearly all actives have a fitted effect of over 50% in size
Pf growth 96h – inhibits malaria parasite growth, 96 h; Potency, µM (titrated, usually from 28.7 µM), inactives show at the highest dose activity change, negative = inhibition, actives largely listed as inhibitors; 320,000 tested, 6.9% active; P. falciparum luciferase reporter growth, 96 h; note: potency is the fitted concentration of half-maximal effect
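Infected RBCs, 2% Hct / 0.05% parasitemia final; luciferase-reporter P. falciparum; cpd 96 h, 37 C, 5% CO2; luciferase detection reagent; luminescence.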
HCMV antiviral – blocks human cytomegalovirus replication; HFF cells, HCMV-luciferase reporter, 72 h; hits give low values; activity change, negative = inhibition, % at 57.5 µM; 410,000 tested, 4.5% active; in the data active = activity change below about -60%; inconclusive = no clear call, values can overlap the other calls; inactive = above about -39%
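Compounds were evaluated in HFFs infected with an HCMV luciferase reporter virus (MOI 1 PFU/cell). Luciferase in lysates collected 72 h post infection served as the replication measure.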
Pf growth 48h – inhibits P. falciparum growth in the first generation, 48 h; P. falciparum luciferase growth in erythrocytes, 48 h; 310,000 tested, 5.9% active; AID 504832; Potency, µM (series often up to 28.7 µM), without a hit: at the top dose activity change, negative = inhibition, hits mostly inhibitors; note: potency is the fitted concentration of half-maximal effect
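Luciferase-expressing parasites in RBCs, 2% Hct / 0.1% parasitemia final; RPMI 1640 + 0.5% Albumax; 37 C, 5% CO2, one generation; luminescence read-out, lower signal = inhibition.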
* marks the source's active call; other numbers are inactive results; ? = inconclusive; / = not tested or not shown; ! = not confirmed by another sample; [ ] = remark or other dose. Unless noted, calls come from the whole dose curve; as a rule, active = well fitted inhibition curve with a large enough effect; inconclusive = small, poorly fitted or top-dose-only effect, or another doubt; inactive = no such curve, though single readings can be large or run the other way. % is set by controls: 0 for no effect and ±100 for the full control effect.

SMILES | MARV entry inh | HCV inh | Lassa entry inh | Pf growth 96h | HCMV antiviral | Pf growth 48h
CCNc1nc(Nc2ccc(C)c(Cl)c2)c2cnn(C)c2n1 | / | 14µM* | / | -9% | -20 | 0%
O=S(=O)(c1cccc2c(Cl)cccc12)N1CCCNCC1 | 8.9µM*! | / | -9% | / | / | /
Fc1ccc(-n2c(Cc3ccccc3)nnc2SCc2nc(-c3cccs3)no2)cc1 | -35% | -22% | -19% | -27% | / | 10µM*
Cn1c(N)c(C(=O)Nc2ccc(-c3ccccc3)cc2)sc1=S | / | ? | / | -9% | -76* | -30%
CCOC(=O)N1CCN(c2nc(-c3ccc(Cl)cc3)cs2)CC1 | -1% | ? | 5% | ? | ? | 15%
O=C(O)CNS(=O)(=O)c1ccc(Br)s1 | -21% | -7% | 4% | 35% | 19 | 12%
O=C(NCCS(=O)(=O)N1CCN(c2ccc(F)cc2)CC1)c1cc(=O)c2ccccc2o1 | / | / | -18%[46.1 µM] | / | 20 | /
O=[N+]([O-])c1cc(S(=O)(=O)NCCCN2CCOCC2)ccc1Cl | ? | 10µM* | ? | -24% | -35 | -20%
CCOCCCNC(=O)/C(C#N)=C/c1cc(OC)c(O)c([N+](=O)[O-])c1 | ? | -5% | ? | 55%[1.15 µM] | -3 | 0%
O=C(CSc1nnc(-c2ccco2)n1-c1ccccc1Cl)Nc1cccc(C(=O)O)c1 | / | 19% | / | 8% | -19 | 17%
CCn1c(=O)cc(SCC(=O)Nc2ccc(C)cn2)c2ccccc21 | / | ? | / | ? | -95* | 7%
C=C1CC(Cn2cc(Br)c(=O)[nH]c2=O)(c2ccc(-c3ccccc3)cc2)OC1=O (stereo not drawn) | ? | ? | ? | / | -97* | /
C/C(CC(=O)Nc1ccccc1Br)=N\NC(=O)C(=O)N1CCCC1 | -6% | -17% | 25% | 10µM* | 1 | 9%
Cc1oc2cc3oc(=O)c(CCC(=O)NCCc4ccccc4F)c(C)c3cc2c1C | 5%[46.1 µM] | / | 27%[46.1 µM] | / | -16 | /
CC(C)N(Cc1nccn1C)C(=O)c1cc(COc2ccc3ncccc3c2)on1 | -22%[46.1 µM] | ? | ? | ? | -71* | -1%
COCCC(=O)N1CCOCC1c1cc(C(=O)NCc2ccccc2)no1 (stereo not drawn) | / | / | / | / | -5 | /
Cc1ncc(CO)c(/C=N/NC(=O)c2ccc(Br)cc2)c1O | -26% | 9% | ? | ? | / | ?
COc1ccc2c(Sc3ccccc3)c(C(=O)NCc3cc(Br)ccc3OC)[nH]c2c1 | 1%[46.1 µM] | / | 18%[46.1 µM] | / | 5 | /
COc1ccc(CCC(C)NCc2ccc(F)cc2)cc1 (stereo not drawn) | / | 8% | / | -11% | -4 | 9%
CC(C)(C)N=C1NN=C(c2ccc(S(=O)(=O)N3CCCCC3)cc2)CS1 | ? | ? | -30% | ? | -7 | 3.7µM*
Cc1ccc(S(=O)(=O)N(C)CC(=O)Nc2cccc(C)n2)cc1 | -12% | -3% | -5% | / | 2 | 14%
COC(=O)CN(c1ccccn1)S(=O)(=O)c1ccccc1 | 9% | -1% | 4% | 2.3µM* | -8 | 23%
COc1cccc(OC)c1C(=O)NCCc1ccccc1 | / | -9% | / | / | 18 | /
CCOC(=O)c1ccc(-c2c(-c3ccccc3OC)oc3ccccc23)cc1F | / | -10% | / | 3.3µM* | -1 | ?
O=C(CCCl)N1CCN(c2nc(-c3ccccc3)cs2)CC1 | / | 9% | / | ? | ? | 22%
COC(=O)[C@]12CCCCC=C1N(Cc1ccc(Cl)cc1Cl)C(=O)[C@H](CC(=O)NCc1ccc(OC)c(OC)c1)C2 | / | / | / | / | -70* | /
CN1OC[C@@H]2CN(Cc3ccc(Cl)cc3)[C@H](c3ccc(-n4ccnc4)cc3)C[C@@H]21 | / | / | / | / | -6 | /
COc1ccc(-c2c(C)[nH]n3c(=O)c(Cc4ccccc4)c(C)nc23)cc1 | ? | -16% | ? | 49% | -88* | ?
